Sampled rows, rich in hits. Any-hit rate of the full collection: about 2.3%.
aSyn rescue = alpha-synuclein toxicity inhibition in yeast; hit rate 0.14% among 370,000; Potency, µM (titrated, usually from 46.1 µM), for the others: at the top dose growth rescue (activation), most hits filed as activators; Yeast expressing alpha-synuclein, growth rescue, BacTiter-Glo, 24 h; AID 652106; further: % of control where 0% means no effect; nearly all actives have a fitted effect of over 65% in size
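Galactose-induced alpha-syn yeast (OD600=0.02, raffinose-pregrown) + pinned cpd, 24 hr, 30 deg C; growth by BacTiter-Glo luminescence. Growth restoration scores as activation.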
TDP43 rescue = TDP-43 toxicity inhibition in yeast; AID 652104; Potency, µM (doses to about 46.1 µM), inactives show at the highest dose growth rescue (activation), usual class: activators; TDP-43 expressing yeast growth rescue, BacTiter-Glo, 24 h; hit rate 1.8% among 410,000; further: % of control where 0% means no effect; nearly all actives have a fitted effect of over 50% in size
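In this qHTS, compounds that restore growth of yeast expressing TDP-43 appear as activators. Cells (OD600=0.02, galactose medium, raffinose-pregrown) are incubated with compound 24 hr at 30 deg C and growth is quantified by BacTiter-Glo.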
Abeta rescue = A-beta toxicity reversal in yeast; yeast expressing A-beta42, growth rescue, OD600, 48 h; response scale: 0% DMSO, 100% iron-clioquinol control; Potency, µM (titrated, usually from 46.1 µM), most hits filed as activators; hit rate 0.063% among 410,000; further: nearly all actives have a fitted effect of over 55% in size
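Growth rescue measured by 600 nm absorbance after 48 h yeast culture at 30 C with compound. Values normalized between DMSO and an equimolar ferric chloride plus clioquinol control.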
FUS suppressor = suppressors of FUS proteinopathy in yeast; S. cerevisiae FUS-expressing, growth rescue, OD600, 24 h; Potency, µM (series often up to 76.6 µM), hits mostly activators; hit rate 0.24% among 390,000; AID 1347120;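 further: plate controls were DMSO vehicle for no effect and reference control for full effect; nearly all actives have a fitted effect of over 55% in size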
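Read-out: OD at 600 nm after 24hr at 30C, reporting rescue of FUS-induced yeast toxicity. Cells at OD 0.005 in galactose (2%) minimal medium; compounds tested in a dilution series; CP55940 titration from 92uM final as control.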
BCR signal inh = chronic active BCR signaling inhibition | ABC-DLBCL IkBa-CBG/CBR reporter, luminescence ratio, 4 h | Potency, µM (top dose mostly 46.1 µM), inactives show top-dose activity change, negative = inhibition, actives largely listed as inhibitors | hit rate 0.05% among 340,000; active means well fitted inhibition curve with a large enough effect in the signal ratio, with a control signal flat, not every such curve was filed as active; inconclusive means small, poorly fitted or top-dose-only effect, or effect the other way, or a change in a side signal; the % refers to the signal ratio;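 further: plate controls were basal doxycycline-induced cells for no effect and cells given 10 µM MG132 for full effect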
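Compounds up to 46 uM were incubated four hours with TMD8 cells whose green CBG68 luciferase is fused to IkappaBalpha; red CBR luminescence normalised the signal, and concentration-effect curves were fitted to fusion, red and ratio data.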
uPA generation = inhibitors of cell surface uPA generation. cell surface uPA generation assay, qHTS. Potency, µM (top dose mostly 38.3 µM), for the others: top-dose activity change, negative = inhibition, hits mostly inhibitors. hit rate 0.31% among 330,000; active means well fitted inhibition curve with a large enough effect; inconclusive means small, poorly fitted or top-dose-only effect; inactive means no such curve, though single readings can be large or run the other way; tested in mouse RAW 264.7 cells; further: on the % scale 0 is the no-effect control and ±100 the full control effect; nearly all actives have a fitted effect of over 55% in size
* marks the source's active call; other numbers are inactive results; [ ] = remark or other dose. Unless noted, the call rests on the fitted dose curve; in most records, active means well fitted curve in the direction sought with a large enough effect; inconclusive means small, poorly fitted or top-dose-only effect, or another doubt; inactive means no such curve, though single readings can be large; an effect the other way counts as inactive or inconclusive. Potency means the concentration at half of the fitted maximal effect.

What do the screens show for `COc1cc(CNC(=O)c2cc(-c3cc(F)ccc3OC(C)C)n[nH]2)cc(OC)c1`?
aSyn rescue: -1%; TDP43 rescue: inconclusive; Abeta rescue: inactive; FUS suppressor: inactive

Results for CCC(C)C(=O)Nc1nnc(CCc2ccccc2)s1 (stereo unspecified) ?
aSyn rescue: 6%; TDP43 rescue: 20µM*; Abeta rescue: inconclusive; FUS suppressor: inactive; BCR signal inh: -1%; uPA generation: 0%

How did N#C/C(=C\c1ccc([N+](=O)[O-])cc1)c1ccccn1 do in these assays?
aSyn rescue: 5%; TDP43 rescue: 13µM*; Abeta rescue: inactive; FUS suppressor: inactive; BCR signal inh: 0%

What do the screens show for `COC(=O)c1sccc1S(=O)(=O)N(CC(=O)Nc1ccccc1C)c1ccc(Cl)cc1`?
TDP43 rescue: -10%; Abeta rescue: inactive; FUS suppressor: 32µM*

What do the screens show for `CC(C)CC1NC(=O)N(CC(=O)N2CCN(S(=O)(=O)c3ccc4ccccc4c3)CC2)C1=O` (stereo unspecified)?
aSyn rescue: 0%; TDP43 rescue: 11%; Abeta rescue: inactive; FUS suppressor: inactive; BCR signal inh: inconclusive; uPA generation: 5%

Results for COc1ccccc1N1CCN(C(=O)Nc2cccc(Cl)c2)CC1 ?
aSyn rescue: 6%; TDP43 rescue: -4%; Abeta rescue: inactive; FUS suppressor: inactive; BCR signal inh: -28%

What do the screens show for `CCCCn1cc2c(c1-c1ccccc1Br)c(=O)n(C)c(=O)n2C`?
TDP43 rescue: 0%; Abeta rescue: inactive; FUS suppressor: inactive

How did Cc1ccc(NC(=O)c2ccccc2OCC(=O)c2ccc(F)cc2)cc1 do in these assays?
aSyn rescue: -2%; TDP43 rescue: 13%; Abeta rescue: inactive; BCR signal inh: 2%; uPA generation: 24%

Results for COc1ccc(OC)c(/C=N/Nc2nncn2/N=C/c2cc(OC)ccc2OC)c1 ?
aSyn rescue: 1%; TDP43 rescue: 13%; Abeta rescue: inactive; BCR signal inh: inconclusive; uPA generation: 10µM*

Results for CCN(CC)c1ccc2c(c1)oc(=O)c1c(Cl)cc(=O)oc12 ?
aSyn rescue: 13µM*; TDP43 rescue: 21%; Abeta rescue: inactive; BCR signal inh: -1%; uPA generation: -8%

What do the screens show for `CC(C)NC(=O)Cn1nnc(-c2ccccc2)c1COc1ccc2ccccc2c1`?
aSyn rescue: -18%; TDP43 rescue: 11%; Abeta rescue: inactive; FUS suppressor: inconclusive

Results for NC(=O)N\N=C/C=C/C=C/c1ccc(F)cc1 ?
aSyn rescue: 1%; TDP43 rescue: 21%; Abeta rescue: inactive; FUS suppressor: inactive; BCR signal inh: -2%; uPA generation: 0%

Results for O=C(/C=C/c1ccc(Cl)cc1Cl)N1CCN(c2ccc([N+](=O)[O-])c(N3CCOCC3)c2)CC1 ?
aSyn rescue: -7%; TDP43 rescue: inconclusive; Abeta rescue: inactive; BCR signal inh: -1%; uPA generation: 0%

What do the screens show for `Cc1cccc(C(=O)N[C@H](C(=O)Nc2ccc(C)c(S(=O)(=O)N(C)C)c2)C(C)C)c1`?
aSyn rescue: 5%; TDP43 rescue: 10%; Abeta rescue: inactive; FUS suppressor: inactive; BCR signal inh: inconclusive; uPA generation: 16%

Results for O=C(c1ccccc1[N+](=O)[O-])N1CCCC(C(=O)N2CCCCCC2)C1 (stereo unspecified) ?
aSyn rescue: -1%; TDP43 rescue: -6%; Abeta rescue: inactive; FUS suppressor: inactive; BCR signal inh: -1%; uPA generation: 1%

Results for COCc1cc(C)nc2sc(C(=O)OC)c(N)c12 ?
aSyn rescue: 1%; TDP43 rescue: 13µM*; Abeta rescue: inactive; FUS suppressor: inactive; BCR signal inh: inconclusive; uPA generation: 1%

How did N#Cc1c(NC(=O)CSc2ncn[nH]2)sc2c1CCCC2 do in these assays?
aSyn rescue: 3%; TDP43 rescue: 5%; Abeta rescue: inactive; FUS suppressor: inactive; BCR signal inh: 23µM*; uPA generation: -7%

How did Cc1ccc(C(=O)NC2CC3CCC(C2)N3C)cc1 (stereo unspecified) do in these assays?
aSyn rescue: -1%; TDP43 rescue: 5%; Abeta rescue: inactive; FUS suppressor: inactive; BCR signal inh: 0%; uPA generation: 18%

What do the screens show for `COc1ccc2nc(N3CCC(O)CC3)c(C#N)cc2c1`?
aSyn rescue: 4%; TDP43 rescue: 3%; Abeta rescue: inactive; FUS suppressor: inactive; BCR signal inh: inconclusive; uPA generation: -4%

What do the screens show for `CCN(CCO)c1nc(NCc2ccccc2)c2cnn(C)c2n1`?
aSyn rescue: 4%; TDP43 rescue: 17%; Abeta rescue: inactive; FUS suppressor: inactive; BCR signal inh: 0%; uPA generation: 19%

How did Cc1cc(C)c(C#N)c(Oc2ccc(O)cc2)n1 do in these assays?
aSyn rescue: -1%; TDP43 rescue: -3%; Abeta rescue: inactive; FUS suppressor: inactive; BCR signal inh: -9%; uPA generation: 3%

Results for COc1ccc2oc(C)c(C(N)=O)c2c1 ?
aSyn rescue: -9%; TDP43 rescue: -11%; Abeta rescue: inactive; FUS suppressor: inactive; BCR signal inh: -18%

Results for COc1ccc(-c2[nH]ncc2-c2ccc(Cl)cc2)c(O)c1 ?
aSyn rescue: inconclusive; TDP43 rescue: inconclusive; Abeta rescue: inconclusive; FUS suppressor: inconclusive; uPA generation: 3%

What do the screens show for `C=CCn1c(O)c(N=NC(=O)CNC(=O)c2ccco2)c2ccccc21`?
aSyn rescue: 1%; TDP43 rescue: 10%; Abeta rescue: inactive; FUS suppressor: inactive; BCR signal inh: -3%; uPA generation: 10µM*

Results for Cc1ccc(/C=N/Nc2nc3ccccc3s2)o1 ?
aSyn rescue: 0%; TDP43 rescue: 11µM*; Abeta rescue: inconclusive; FUS suppressor: inactive; BCR signal inh: inconclusive; uPA generation: -13%

How did Cc1ccc(/C=N/Nc2nc(C(C)(C)C)cs2)o1 do in these assays?
aSyn rescue: 1%; TDP43 rescue: 13%; Abeta rescue: inactive; FUS suppressor: inactive; BCR signal inh: 0%; uPA generation: 0%

How did CCOC(=O)N1CCN(c2ncc3c(n2)CC(c2ccc(Cl)cc2)CC3=O)CC1 (stereo unspecified) do in these assays?
aSyn rescue: 2%; TDP43 rescue: 13µM*; Abeta rescue: inactive; FUS suppressor: inactive
